Screens from PubChem.
Compounds with a hit are over-represented: about 15% of the library has one in this group of screens.
HCV inhibitor = HCV inhibition. Huh7.5.1 HCVcc-Cre infection, luciferase reporter, 44 h. Potency, µM (highest dose often 41.8 µM), for the others: top-dose activity change, negative = inhibition, most hits filed as inhibitors. 340,000 compounds, 3.4% hits; further: potency means the concentration at half of the fitted maximal effect; on the % scale 0 is the no-effect control and ±100 the full control effect
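After 44 h co-culture of compound, cells and HCVcc-Cre (~0.5 moi), substrate is added for 15 min at room temperature and luciferase measured over 15 sec. Cells were seeded at 1,000/well and pre-cultured 4 h.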
Pf growth 48h = P. falciparum growth inhibition at 48 hours (one generation) | P. falciparum luciferase growth in erythrocytes, 48 h | Potency, µM (highest dose often 28.7 µM), for the others: at the highest dose activity change, negative = inhibition, hits mostly inhibitors | 310,000 compounds, 5.9% hits | AID 504832; further: potency means the concentration at half of the fitted maximal effect; on the % scale 0 is the no-effect control and ±100 the full control effect
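Read-out is firefly luciferase luminescence from an integrated reporter in P. falciparum, so falling signal marks reduced parasite growth. Infected erythrocytes were at 2% hematocrit and 0.1% parasitemia (final) in Albumax-supplemented RPMI 1640.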
Sm TGR block = inhibitors of Schistosoma mansoni thioredoxin glutathione reductase; purified TGR, DTNB reduction, TNB absorbance 405 nm; Potency, µM (titrated, usually from 114 µM), without a hit: top-dose activity change, negative = inhibition, actives largely listed as inhibitors; 360,000 compounds, 3% hits; AID 485364; further: potency means the concentration at half of the fitted maximal effect; on the % scale 0 is the no-effect control and ±100 the full control effect; nearly all actives have a fitted effect of over 60% in size
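Kinetic colorimetric format: TGR-catalysed, NADPH-driven DTNB reduction monitored via TNB absorbance. Enzyme dispensed at 20 nM; compound exposure 15 min at room temperature before reaction start.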
HCMV inh = human cytomegalovirus inhibition; 410,000 compounds, 4.5% hits; activity change, negative = inhibition, % at 57.5 µM; HFF cells, HCMV-luciferase reporter, 72 h; stronger effect = lower value; in the data active means activity change below about -60%; inconclusive means no clear call, values can overlap the other calls; inactive means above about -39%; further: on the % scale 0 is the no-effect control and ±100 the full control effect
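Two-dose cell screen: HFF monolayers treated with compounds and infected with luciferase-expressing HCMV at 1 PFU/cell, 72 h at 37C, then lysed for luciferase measurement.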
SARS PLP yeast = SARS-CoV PLP inhibition in yeast; S. cerevisiae expressing SARS-CoV PLpro, growth rescue; Potency, µM (series often up to 32.9 µM), inactives show top-dose activity, positive = growth rescue, hits mostly activators; AID 485353; 330,000 compounds, 0.19% hits; calls by dose curve; further: potency means the concentration at half of the fitted maximal effect; 0% is about no effect; nearly all actives have a fitted effect of over 55% in size
Pf growth 96h = inhibits malaria parasite growth, 96 h | P. falciparum luciferase reporter growth, 96 h | Potency, µM (top dose mostly 28.7 µM), inactives show top-dose activity change, negative = inhibition, actives largely listed as inhibitors | 320,000 compounds, 6.9% hits | AID 504834; further: potency means the concentration at half of the fitted maximal effect; on the % scale 0 is the no-effect control and ±100 the full control effect
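Readout is luminescence from an integrated firefly luciferase in P. falciparum. Red cells, 2% hematocrit and 0.05% parasitemia final, were cultured with compound through two parasite generations (96 hours) at 37 C, 5% CO2.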
The depositor's hits bear a star; u = inconclusive; x = not tested or not shown. Unless noted, the call rests on the fitted dose curve; in most records, active means well fitted curve in the direction sought with a large enough effect; inconclusive means small, poorly fitted or top-dose-only effect, or another doubt; inactive means no such curve, though single readings can be large; an effect the other way counts as inactive or inconclusive.

SMILES	HCV inhibitor	Pf growth 48h	Sm TGR block	HCMV inh	SARS PLP yeast	Pf growth 96h
CCN(C(=O)CCc1nnc2ccc(NCc3ccco3)nn12)c1ccccc1	-11.7%	u	-7.9%	-12.0	-3.7%	u
COC(=O)c1ccc(N2C(=O)CC(N(C)Cc3ccccc3)C2=O)cc1 (stereo not drawn)	2.4%	14.0%	-4.1%	-15.4	-12.8%	0.294µM*
COc1cccc(-n2c(SCC(=O)NCc3ccco3)nnc2-c2c[nH]c3ccccc23)c1	-4.9%	u	-27.8%	-2.4	5.4%	u
Cc1ccccc1NC(=O)NCCCN1CCN(c2ccccc2)CC1	11.5%	x	-1.4%	-7.6	-9.6%	2.33µM*
Oc1ccc(O)c2c1C1(Cl)C(Cl)=C(Cl)C2(Cl)C1(Cl)Cl	u	x	x	-64.5*	x	x
CCOC(=O)C1=NNC(C(=O)c2ccc(Cl)cc2)C1c1ccc(OC)cc1 (stereo not drawn)	u	u	-1.4%	-31.9	-0.2%	13.1µM*
CC(=O)Oc1ccc(N2C(=O)C3C(C2=O)C(C(=O)c2ccc(Cl)cc2)N2CCCC32)cc1 (stereo not drawn)	-25.6%	-59.2%	20µM*	-32.9	0.2%	0.1%
Cc1cc(OCCCC(=O)Nc2cccc(-n3cnnn3)c2)ccc1Cl	u	u	6.3%	u	-13.4%	u
CN(C(=O)CSc1nc(O)cc(=O)n1C1CCCC1)c1ccccc1	-0.2%	u	7.0%	-17.6	1.1%	1.65µM*
COc1ccccc1-c1nc(SCC(=O)N2CCC(C(N)=O)CC2)n[nH]1	6.8%	-11.2%	-1.6%	34.4	-6.5%	-47.1%
CCn1c(SCC(N)=O)nnc1C(C)C	3.0%	12.7%	-0.8%	-12.9	0.7%	8.28µM*
COc1ccc(C)cc1NC(=O)C(c1ccccc1)N1CCN(CC(=O)N2CCCC2)CC1 (stereo not drawn)	u	11.7µM*	-8.8%	-29.4	-2.1%	11.7µM*
Cc1cc(S(=O)(=O)Nc2ncnc3sccc23)ccc1F	x	x	x	-35.5	x	x
COCCNC(=O)C1(C)CCCN(C(=O)c2ccc(C(=O)OC)cc2)C1 (stereo not drawn)	x	x	x	-35.3	x	x
CCOC(=O)C1CCCN(c2ncnc3c2oc2ccccc23)C1 (stereo not drawn)	5.2%	49.5%	-29.4%	36.3	-4.8%	56.4%
O=C(C1=C[C@H](C2CCCCC2)C[C@H](OCc2ccc(CO)cc2)O1)N1CCN(Cc2ccccc2)CC1	-26.7%	5.22µM*	u	-6.5	0.3%	11.7µM*
c1ccc(CN2CCN(c3ncnc4c3[nH]c3ccccc34)CC2)cc1	11.2µM*	0.928µM*	7.5%	-105.6*	-11.2%	-0.3%
Fc1ccc(CNc2ccc(N3CCN(Cc4ccccc4)CC3)cc2)cc1	u	-22.1%	u	u	-6.2%	9.28µM*
CCOc1ccc(CCNC(=O)C2CC(=O)N(c3ccc4c(c3)OCCO4)C2)cc1OCC (stereo not drawn)	u	u	3.1%	-16.3	-0.2%	3.29µM*
